Experimental data: PubChem BioAssay (Tox21)
Activity calls are given as the source filed them. Calls come from the whole dose curve. Where a SMILES comes first, the peptide text is derived from it. [ ]: non-standard residue; d: D form. pGlu = O=C1CC[C@@H](C(=O)O)N1

Experiment: qHTS assay to identify small molecule agonists of the estrogen related receptor (ERR) signaling pathway from Tox21 library (AID 1224849); note: nearly all actives have a fitted effect of over 15% in size
Conditions: ERR reporter cell line, ONE-Glo luciferase, 18 h; series mostly up to 92.4 µM; activity change, positive = activation: at the top concentration
Description: National Center for Advancing Translational Sciences [NCATS]
NIH Chemical Genomics Center [NCGC]
U.S. Environmental Protection Agency [EPA]
National Institutes of Environmental Health Sciences [NIEHS]
National Toxicology Program [NTP]
Estrogen related receptors (ERRs), the first orphan nuclear receptors discovered, play an important role in the control of cellular energy metabolism. ERRs are required for high-energy production in response to the environmental challenges. ERR-alpha was also identified as an adverse marker for breast cancer progression; ERR-alpha-positive tumors have a poor prognosis. To screen and to identify environmental compounds that perturb the ERR signaling pathways could provide valuable information for potential therapeutic or preventive measures in the treatment of metabolic disease. For identifying ERR agonists, ERR cell line (provided by NTP) has been used to screen Tox21 10K library.
The ERR cells were dispensed at 2,000 cells/5 ul/well in 1536-well white plates using a Multidrop dispenser. After the assay plates were incubated at a 37 C/5% CO2 incubator for 6 hours, 23 nL of compounds dissolved in DMSO, positive and negative controls or DMSO only was transferred to the assay plate by a pin tool. The plates were incubated at 37 C for 18 hours. 4 ul/well of One-Glo reagent was added into the assay plates using a Flying Reagent Dispenser. After 30-minute incubation at room temperature, the luminescence intensity in the plates was measured using a ViewLux plate reader.
% is set by controls: 0 for no effect and ±100 for the full control effect.

Row | SMILES | activity change, positive = activation
1 | CCCCN1C=CN(C)C1 | 9.96% [at 19 µM] (inactive)
2 | O=Cc1cccc(Br)c1 | 1.96% (inactive)
3 | CC(=O)OCC(=O)[C@@]1(O)[C@H](C)C[C@H]2[C@@H]3CCC4=CC(=O)C=C[C@]4(C)[C@@]3(F)[C@@H](O)C[C@@]21C | -9.88% [at 42.5 µM] (inactive)
4 | CC(COc1ccccc1)NN (stereo not given) | 2.96% [at 42.5 µM] (inactive)
5 | CCCCCC(=O)OCCc1ccccc1 | 3.82% (inactive)
6 | C[C@@H]1CCC[C@H](C)N1 | 3.96% [at 42.5 µM] (inactive)
7 | O=C(CO)[C@@H](O)[C@H](O)[C@H](O)CO | 5.28% (inactive)
8 | CCOC(=O)COC(=O)c1ccccc1C(=O)OCC | 3.54% (inactive)
9 | CC1=C(C/C=C(\C)CCC[C@H](C)CCC[C@H](C)CCCC(C)C)C(=O)c2ccccc2C1=O | 6.98% [at 42.5 µM] (inactive)
10 | O=C(CO)[C@@H](O)[C@H](O)[C@@H](O)CO | 4.93% [at 42.5 µM] (inactive)
11 | C[C@H]1C[C@H]2[C@@H]3CCC4=CC(=O)C=C[C@]4(C)[C@H]3C(=O)C[C@]2(C)[C@@]1(O)C(=O)CO | 9.8% [at 42.5 µM] (inactive)
12 | COCCOCC(OC)OC | 4.34% [at 42.5 µM] (inactive)
13 | CCO[Si](OCC)(OCC)c1ccccc1 | 9.7% (inactive)
14 | CN(C)C(=O)Oc1ccc[n+](C)c1 | 6.17% [at 42.5 µM] (inactive)
15 | CN1[C@@H]2CC[C@H]1CC(OC(=O)C(O)c1ccccc1)C2 (stereo not given in full) | 4.92% [at 42.5 µM] (inactive)
16 | CCCCCCCCN1CCCC1=O | -0.257% (inactive)
17 | COCCOC[C@H](CC1(C(=O)NC2CCC(C(=O)O)CC2)CCCC1)C(=O)Oc1ccc2c(c1)CCC2 (stereo not given in full) | -7.48% (inactive)
18 | O=S(=O)(O)c1cccc(S(=O)(=O)O)c1 | -4.47% (inactive)
19 | Cc1ccnc(NS(=O)(=O)c2ccc(N)cc2)n1 | 1.15% [at 42.5 µM] (inactive)
20 | CO[Si](C)(OC)c1ccccc1 | 0.587% (inactive)

Row | SMILES | activity change, positive = activation
21 | O=C1NC(=O)C2CC=CCC12 (stereo not given) | 1.75% (inactive)
22 | O=C(O)CC(C(=O)O)S(=O)(=O)O (stereo not given) | 0.596% (inactive)
23 | CC(C)(N)C#N | 2.41% (inactive)
24 | CCCC(C)C(=O)OCC (stereo not given) | 0.804% (inactive)
25 | CCNC(=O)[C@@H]1CCCN1C(=O)[C@H](CCCN=C(N)N)NC(=O)[C@H](CC(C)C)NC(=O)CNC(=O)[C@H](Cc1ccc(O)cc1)NC(=O)[C@H](CO)NC(=O)[C@H](Cc1c[nH]c2ccccc12)NC(=O)[C@H](Cc1cnc[nH]1)NC(=O)[C@@H]1CCC(=O)N1 ([pGlu]HWSYGLRP-NHEt) | 2.29% [at 42.5 µM] (inactive)
26 | CCC(C(=O)NC(=O)NC(C)=O)c1ccccc1 (stereo not given) | 0.701% [at 42.5 µM] (inactive)
27 | CCOC(=O)OC(C)OC1=C(C(=O)Nc2ccccn2)N(C)S(=O)(=O)c2ccccc21 (stereo not given) | 0.468% [at 42.5 µM] (inactive)
28 | NC(N)=NCCN1CCCCCCC1 | 7.2% [at 0.349 µM] (inactive)
29 | COc1cc2c(cc1OC)-c1cc3ccc(OC)c(OC)c3c[n+]1CC2 | -39% (inactive)
30 | CCCCCCC1CCC(=O)O1 (stereo not given) | 4.42% (inactive)
31 | CCOC(=O)c1ccccc1 | 7.02% (inactive)
32 | CCOC(=O)CCC(=O)OCC | -3.81% (inactive)
33 | CC[C@H]1OC(=O)[C@H](C)[C@@H](O[C@H]2C[C@@](C)(OC)[C@@H](O)[C@H](C)O2)[C@H](C)[C@@H](O[C@@H]2O[C@H](C)C[C@H](N(C)C)[C@H]2O)[C@](C)(OC)C[C@@H](C)C(=O)[C@H](C)[C@@H](O)[C@]1(C)O | -1.83% (inactive)
34 | Nc1ccn([C@@H]2O[C@H](CO)[C@@H](O)[C@@H]2O)c(=O)n1 | -8.27% (inactive)
35 | O=CN(CCO)CCO | -0.235% (inactive)
36 | CCCCOCCOC(=O)CCCCCCCCC(=O)OCCOCCCC | 1.57% (inactive)
37 | CCCCCCCCCC[N+](C)(C)[O-] | -4.45% (inactive)
38 | C=CCCC(=O)O | 0.375% (inactive)
39 | Cc1nc(C2CCCCC2)c(-c2ccc(S(N)(=O)=O)c(F)c2)o1 | -5.17% [at 42.5 µM] (inactive)
40 | CO[C@@]1(NC(=O)C(C(=O)O)c2ccc(O)cc2)C(=O)N2C(C(=O)O)=C(CSc3nnnn3C)CO[C@@H]21 (stereo not given in full) | 13.4% [at 42.5 µM] (inactive)
